We go through one sequence from publication PMC7862700, “An all-to-all approach to the identification of sequence-specific readers for epigenetic DNA modifications on cytosine”.

Holding throughout (assay): DAPPL (digital affinity profiling via proximity ligation, sequencing); 10 mM Tris-HCl pH 7.5, 50 mM NaCl, 1 mM DTT, 4% glycerol, room temperature, 30 min; GST-TFs on glutathione beads, 16-mer random dsDNA library, 0.1% formaldehyde crosslink after washing; high values mean tight binding
For assay [1], the target named is T1, FEV (Homo sapiens, UniProt Q99581 1-238).
T1 sequence: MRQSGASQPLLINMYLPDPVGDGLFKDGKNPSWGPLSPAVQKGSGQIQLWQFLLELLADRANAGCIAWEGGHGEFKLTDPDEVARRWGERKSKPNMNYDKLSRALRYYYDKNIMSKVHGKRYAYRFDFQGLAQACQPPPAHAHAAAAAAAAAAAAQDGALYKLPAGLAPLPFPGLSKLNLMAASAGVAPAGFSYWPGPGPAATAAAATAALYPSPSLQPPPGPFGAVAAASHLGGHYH
As to conditions: protein: recombinant; tags: N-terminal GST; dsDNA, one strand shown. In a few lines:
(§1)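 Binding signal is given per hexamer as its read frequency for a factor divided by its frequency in the tag-only sample. GST-fused human transcription factors were expressed in yeast, captured on glutathione beads, barcoded with DNA and pooled with that sample, then incubated with 200 nmole of a 16-mer random double-stranded DNA library in Tris/NaCl/DTT/glycerol buffer for 30 min at room temperature. The pools were then washed, crosslinked, proximity-ligated, amplified by PCR and sequenced on an Illumina NextSeq500.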

Assay [2] concerns the target ETV5 (Homo sapiens, UniProt P41161 1-510). Particulars: protein: recombinant; tags: N-terminal GST; dsDNA, one strand shown. The method in brief:
as §1

Assay [3] has as its target HSF1 (Homo sapiens, UniProt Q00613 1-529). As to conditions: protein: recombinant; tags: N-terminal GST; chain copies: 3; dsDNA, one strand shown. The method in brief:
as §1

Assay [4] has as its target T2, SPIC (Homo sapiens, UniProt Q8N5J4 1-248).
T2 sequence: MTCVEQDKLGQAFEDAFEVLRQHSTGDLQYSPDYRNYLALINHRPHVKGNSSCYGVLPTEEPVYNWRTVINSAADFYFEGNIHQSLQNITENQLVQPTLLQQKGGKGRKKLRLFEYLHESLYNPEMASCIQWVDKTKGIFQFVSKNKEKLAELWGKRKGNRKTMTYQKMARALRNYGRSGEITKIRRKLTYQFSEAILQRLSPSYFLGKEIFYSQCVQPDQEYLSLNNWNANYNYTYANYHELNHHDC
Particulars: protein: recombinant; tags: N-terminal GST; dsDNA, one strand shown. The method in brief: as §1

Assay [5] concerns the target ELF4 (Homo sapiens, UniProt Q99607 1-663). As to conditions: protein: recombinant; tags: N-terminal GST; dsDNA, one strand shown. The method in brief:
as §1

The target in assay [6] is T3, ELK4 (Homo sapiens, UniProt P28324-2 1-405).
T3 sequence: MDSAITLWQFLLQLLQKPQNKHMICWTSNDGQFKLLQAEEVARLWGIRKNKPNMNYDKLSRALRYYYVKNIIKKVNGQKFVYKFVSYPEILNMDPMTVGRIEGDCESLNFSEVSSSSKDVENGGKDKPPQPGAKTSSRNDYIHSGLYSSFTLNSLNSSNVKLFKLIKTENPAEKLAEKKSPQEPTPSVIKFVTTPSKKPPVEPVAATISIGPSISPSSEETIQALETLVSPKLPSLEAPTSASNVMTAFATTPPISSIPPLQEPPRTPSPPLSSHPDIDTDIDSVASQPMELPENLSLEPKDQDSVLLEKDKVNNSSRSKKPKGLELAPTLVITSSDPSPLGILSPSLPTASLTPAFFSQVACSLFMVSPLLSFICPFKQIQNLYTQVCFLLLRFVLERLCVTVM
Particulars: protein: recombinant; tags: N-terminal GST; dsDNA, one strand shown. In a few lines:
as §1

Assay [7] has as its target T4, ETV2 (Homo sapiens, UniProt O00321 1-342).
T4 sequence: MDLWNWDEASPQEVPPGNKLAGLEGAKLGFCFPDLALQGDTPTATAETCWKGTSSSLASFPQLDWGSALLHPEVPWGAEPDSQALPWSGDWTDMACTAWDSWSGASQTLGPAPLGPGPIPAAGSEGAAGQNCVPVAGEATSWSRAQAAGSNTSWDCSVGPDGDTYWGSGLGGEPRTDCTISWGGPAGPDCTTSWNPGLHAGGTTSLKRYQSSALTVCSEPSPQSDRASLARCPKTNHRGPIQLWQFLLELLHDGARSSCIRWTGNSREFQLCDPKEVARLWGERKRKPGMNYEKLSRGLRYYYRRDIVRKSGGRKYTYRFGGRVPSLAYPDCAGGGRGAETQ
Particulars: protein: recombinant; tags: N-terminal GST; dsDNA, one strand shown. The method in brief:
as §1

Assay [8] deals with T5, ELF3 (Homo sapiens, UniProt P78545 1-371).
T5 sequence: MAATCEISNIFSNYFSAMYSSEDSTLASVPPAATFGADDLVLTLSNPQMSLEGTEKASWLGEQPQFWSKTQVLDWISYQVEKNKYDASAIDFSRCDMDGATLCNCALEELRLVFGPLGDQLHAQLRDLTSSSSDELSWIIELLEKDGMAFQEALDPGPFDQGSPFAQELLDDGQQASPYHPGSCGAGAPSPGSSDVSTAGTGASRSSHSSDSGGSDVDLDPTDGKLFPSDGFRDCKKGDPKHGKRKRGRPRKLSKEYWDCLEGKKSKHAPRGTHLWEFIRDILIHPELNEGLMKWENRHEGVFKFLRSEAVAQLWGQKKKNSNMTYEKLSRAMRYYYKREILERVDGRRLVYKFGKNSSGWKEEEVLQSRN
As to conditions: protein: recombinant; tags: N-terminal GST; dsDNA, one strand shown. In a few lines: as §1

In assay [9] the target is CRX (Homo sapiens, UniProt O43186 1-299). As to conditions: protein: recombinant; tags: N-terminal GST; dsDNA, one strand shown. The method in brief:
as §1

The target of assay [10] is ETV1 (Homo sapiens, UniProt P50549 1-477). Particulars: protein: recombinant; tags: N-terminal GST; dsDNA, one strand shown. The method in brief: as §1
Assay [11] deals with T6, ERF (Homo sapiens, UniProt P50548 1-548).
T6 sequence: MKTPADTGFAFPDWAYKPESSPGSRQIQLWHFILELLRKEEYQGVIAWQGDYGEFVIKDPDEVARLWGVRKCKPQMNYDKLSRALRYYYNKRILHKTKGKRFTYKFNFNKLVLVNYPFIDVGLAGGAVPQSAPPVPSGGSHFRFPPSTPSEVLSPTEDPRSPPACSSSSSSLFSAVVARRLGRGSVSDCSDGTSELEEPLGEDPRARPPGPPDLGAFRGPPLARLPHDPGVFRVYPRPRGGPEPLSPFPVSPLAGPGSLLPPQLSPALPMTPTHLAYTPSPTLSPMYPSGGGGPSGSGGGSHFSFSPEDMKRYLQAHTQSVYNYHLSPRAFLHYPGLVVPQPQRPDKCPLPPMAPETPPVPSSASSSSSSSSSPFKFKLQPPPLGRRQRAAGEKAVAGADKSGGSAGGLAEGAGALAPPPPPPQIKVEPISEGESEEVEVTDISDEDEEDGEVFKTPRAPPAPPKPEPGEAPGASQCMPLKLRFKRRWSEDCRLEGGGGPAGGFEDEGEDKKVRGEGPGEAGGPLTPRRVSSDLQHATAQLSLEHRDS
As to conditions: protein: recombinant; tags: N-terminal GST; dsDNA, one strand shown. In a few lines: as §1

The target of assay [12] is T7, ETV3L (Homo sapiens, UniProt Q6ZN32 1-361).
T7 sequence: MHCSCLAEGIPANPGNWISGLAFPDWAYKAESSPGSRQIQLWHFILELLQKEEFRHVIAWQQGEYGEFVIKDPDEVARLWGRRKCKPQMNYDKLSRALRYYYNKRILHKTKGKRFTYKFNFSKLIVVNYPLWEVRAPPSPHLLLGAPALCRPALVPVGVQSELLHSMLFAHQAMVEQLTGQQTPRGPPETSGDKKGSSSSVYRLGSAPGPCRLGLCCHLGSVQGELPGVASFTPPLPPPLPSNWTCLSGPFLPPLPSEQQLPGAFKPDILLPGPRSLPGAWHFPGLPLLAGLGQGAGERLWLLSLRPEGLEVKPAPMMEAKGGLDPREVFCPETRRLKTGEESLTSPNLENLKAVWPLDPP
As to conditions: protein: recombinant; tags: N-terminal GST; dsDNA, one strand shown. In a few lines:
as §1

The target of assay [13] is T8, ETS2 (Homo sapiens, UniProt P15036 1-469).
T8 sequence: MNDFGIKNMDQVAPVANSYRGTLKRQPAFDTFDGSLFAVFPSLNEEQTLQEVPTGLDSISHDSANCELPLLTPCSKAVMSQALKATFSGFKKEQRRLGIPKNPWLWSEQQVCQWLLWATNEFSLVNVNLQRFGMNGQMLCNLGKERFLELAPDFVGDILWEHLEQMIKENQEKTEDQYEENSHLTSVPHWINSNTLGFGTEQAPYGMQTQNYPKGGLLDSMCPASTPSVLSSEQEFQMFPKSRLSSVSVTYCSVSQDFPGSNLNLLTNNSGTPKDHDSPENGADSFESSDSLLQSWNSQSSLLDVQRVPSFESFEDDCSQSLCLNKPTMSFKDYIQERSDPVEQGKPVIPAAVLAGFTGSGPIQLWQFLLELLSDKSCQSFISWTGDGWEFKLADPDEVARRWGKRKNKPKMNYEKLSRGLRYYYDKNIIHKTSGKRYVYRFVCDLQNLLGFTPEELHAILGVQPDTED
As to conditions: protein: recombinant; tags: N-terminal GST; dsDNA, one strand shown. In a few lines:
as §1

Assay [14] deals with T9, SPDEF (Homo sapiens, UniProt O95238 1-335).
T9 sequence: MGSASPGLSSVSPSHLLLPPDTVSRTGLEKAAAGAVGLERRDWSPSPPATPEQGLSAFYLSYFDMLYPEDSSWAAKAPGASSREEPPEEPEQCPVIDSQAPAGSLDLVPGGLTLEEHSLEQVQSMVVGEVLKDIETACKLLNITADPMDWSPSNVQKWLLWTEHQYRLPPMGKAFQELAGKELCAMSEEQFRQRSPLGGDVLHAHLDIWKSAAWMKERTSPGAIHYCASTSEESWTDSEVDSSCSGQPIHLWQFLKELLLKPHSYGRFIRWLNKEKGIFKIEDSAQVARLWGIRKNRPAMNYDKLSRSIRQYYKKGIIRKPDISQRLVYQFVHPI
Particulars: protein: recombinant; tags: N-terminal GST; dsDNA, one strand shown. In a few lines:
as §1

In assay [15] the target is T10, ETV7 (Homo sapiens, UniProt Q9Y603 1-341).
T10 sequence: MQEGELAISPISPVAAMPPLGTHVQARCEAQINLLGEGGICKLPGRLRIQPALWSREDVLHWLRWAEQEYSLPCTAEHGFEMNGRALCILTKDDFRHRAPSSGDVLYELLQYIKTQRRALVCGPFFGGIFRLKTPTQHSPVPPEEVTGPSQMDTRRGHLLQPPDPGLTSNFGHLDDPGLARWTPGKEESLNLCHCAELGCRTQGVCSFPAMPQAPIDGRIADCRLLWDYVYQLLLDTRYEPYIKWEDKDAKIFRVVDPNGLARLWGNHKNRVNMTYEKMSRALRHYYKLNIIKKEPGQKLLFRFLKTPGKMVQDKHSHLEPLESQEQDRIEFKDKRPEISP
Particulars: protein: recombinant; tags: N-terminal GST; dsDNA, one strand shown. The method in brief:
as §1

Assay [16] concerns the target T11, ELF5 (Homo sapiens, UniProt Q9UKW6-2 1-255).
T11 sequence: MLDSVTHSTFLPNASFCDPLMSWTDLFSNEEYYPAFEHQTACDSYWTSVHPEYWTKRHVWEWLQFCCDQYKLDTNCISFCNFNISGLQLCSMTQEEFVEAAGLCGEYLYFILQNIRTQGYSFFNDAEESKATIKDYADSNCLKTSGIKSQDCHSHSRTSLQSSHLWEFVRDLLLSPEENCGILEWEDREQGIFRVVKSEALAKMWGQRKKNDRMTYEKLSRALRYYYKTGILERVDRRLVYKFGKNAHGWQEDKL
As to conditions: protein: recombinant; tags: N-terminal GST; dsDNA, one strand shown. In a few lines:
as §1

Assay [17] has as its target T12, ETV3 (Homo sapiens, UniProt P41162-2 1-143).
T12 sequence: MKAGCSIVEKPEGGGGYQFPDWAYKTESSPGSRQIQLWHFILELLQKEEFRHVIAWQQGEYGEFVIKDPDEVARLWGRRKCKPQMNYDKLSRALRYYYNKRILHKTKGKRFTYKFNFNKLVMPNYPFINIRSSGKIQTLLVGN
As to conditions: protein: recombinant; tags: N-terminal GST; dsDNA, one strand shown. In a few lines:
as §1

Assay [18] has as its target ETV6 (Homo sapiens, UniProt P41212 1-452). As to conditions: protein: recombinant; tags: N-terminal GST; dsDNA, one strand shown. In a few lines: as §1

ETV5, sequence (P41161 whole entry): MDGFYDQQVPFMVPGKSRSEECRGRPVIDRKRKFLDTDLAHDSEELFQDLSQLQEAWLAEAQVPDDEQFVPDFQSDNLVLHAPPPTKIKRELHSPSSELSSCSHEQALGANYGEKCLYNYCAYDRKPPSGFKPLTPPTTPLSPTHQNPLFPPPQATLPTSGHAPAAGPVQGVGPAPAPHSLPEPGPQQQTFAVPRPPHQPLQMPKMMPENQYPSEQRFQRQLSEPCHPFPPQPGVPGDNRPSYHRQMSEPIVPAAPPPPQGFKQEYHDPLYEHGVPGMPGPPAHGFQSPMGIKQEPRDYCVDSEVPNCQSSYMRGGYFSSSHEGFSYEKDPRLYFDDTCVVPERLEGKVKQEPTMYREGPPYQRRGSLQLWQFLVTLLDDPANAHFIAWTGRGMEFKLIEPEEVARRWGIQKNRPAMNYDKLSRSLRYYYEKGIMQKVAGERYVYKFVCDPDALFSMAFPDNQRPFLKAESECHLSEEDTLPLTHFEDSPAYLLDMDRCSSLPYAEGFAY
CRX, sequence (O43186 whole entry): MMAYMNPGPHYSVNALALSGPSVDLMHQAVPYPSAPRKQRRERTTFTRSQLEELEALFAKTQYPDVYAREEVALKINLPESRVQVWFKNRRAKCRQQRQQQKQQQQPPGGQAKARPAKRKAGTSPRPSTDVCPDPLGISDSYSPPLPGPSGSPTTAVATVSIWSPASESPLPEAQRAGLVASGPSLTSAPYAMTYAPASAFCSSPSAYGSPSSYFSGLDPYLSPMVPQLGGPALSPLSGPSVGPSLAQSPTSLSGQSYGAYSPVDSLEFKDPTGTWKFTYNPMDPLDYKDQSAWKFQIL
ETV1, sequence (P50549 whole entry): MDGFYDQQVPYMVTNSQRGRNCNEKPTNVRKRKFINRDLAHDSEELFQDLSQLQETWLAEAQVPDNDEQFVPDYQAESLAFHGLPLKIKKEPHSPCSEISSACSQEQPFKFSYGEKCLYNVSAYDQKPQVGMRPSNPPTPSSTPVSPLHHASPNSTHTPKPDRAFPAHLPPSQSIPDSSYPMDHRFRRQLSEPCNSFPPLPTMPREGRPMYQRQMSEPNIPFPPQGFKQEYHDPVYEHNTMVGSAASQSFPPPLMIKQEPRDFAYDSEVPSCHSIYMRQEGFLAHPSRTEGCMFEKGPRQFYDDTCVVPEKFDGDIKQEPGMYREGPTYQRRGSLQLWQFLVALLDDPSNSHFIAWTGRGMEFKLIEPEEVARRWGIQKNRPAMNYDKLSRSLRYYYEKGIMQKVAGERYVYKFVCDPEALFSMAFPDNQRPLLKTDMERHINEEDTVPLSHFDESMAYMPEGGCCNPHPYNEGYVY
ETV6, sequence (P41212 whole entry): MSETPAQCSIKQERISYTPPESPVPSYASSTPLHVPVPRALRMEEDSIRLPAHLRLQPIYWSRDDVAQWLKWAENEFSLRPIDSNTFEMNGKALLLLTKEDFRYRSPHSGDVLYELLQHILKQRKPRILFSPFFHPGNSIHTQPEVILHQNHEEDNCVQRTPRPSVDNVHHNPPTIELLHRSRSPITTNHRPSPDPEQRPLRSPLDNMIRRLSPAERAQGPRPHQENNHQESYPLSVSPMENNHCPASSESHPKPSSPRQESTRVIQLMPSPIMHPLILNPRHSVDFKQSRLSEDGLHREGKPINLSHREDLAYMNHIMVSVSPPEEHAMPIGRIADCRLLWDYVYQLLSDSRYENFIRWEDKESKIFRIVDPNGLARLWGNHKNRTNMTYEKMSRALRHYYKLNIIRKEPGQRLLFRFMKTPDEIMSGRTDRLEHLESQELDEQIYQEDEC
ELF4, sequence (Q99607 whole entry): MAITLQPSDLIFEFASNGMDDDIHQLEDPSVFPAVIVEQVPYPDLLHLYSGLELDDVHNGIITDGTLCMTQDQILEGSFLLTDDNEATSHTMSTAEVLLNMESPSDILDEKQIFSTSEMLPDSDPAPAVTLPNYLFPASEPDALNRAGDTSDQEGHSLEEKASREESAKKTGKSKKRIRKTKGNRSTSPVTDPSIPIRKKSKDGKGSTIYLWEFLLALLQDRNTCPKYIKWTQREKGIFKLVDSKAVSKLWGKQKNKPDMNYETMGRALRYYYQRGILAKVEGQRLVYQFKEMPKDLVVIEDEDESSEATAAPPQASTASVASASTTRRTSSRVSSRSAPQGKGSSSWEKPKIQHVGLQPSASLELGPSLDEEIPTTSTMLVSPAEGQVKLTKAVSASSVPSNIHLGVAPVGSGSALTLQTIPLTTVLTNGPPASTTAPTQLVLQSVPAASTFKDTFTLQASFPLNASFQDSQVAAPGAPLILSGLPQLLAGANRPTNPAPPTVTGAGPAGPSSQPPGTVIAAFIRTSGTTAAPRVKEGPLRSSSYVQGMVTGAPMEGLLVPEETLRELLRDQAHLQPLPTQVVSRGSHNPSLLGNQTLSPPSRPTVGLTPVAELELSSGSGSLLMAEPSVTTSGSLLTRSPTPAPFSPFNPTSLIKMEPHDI
HSF1, sequence (Q00613 whole entry): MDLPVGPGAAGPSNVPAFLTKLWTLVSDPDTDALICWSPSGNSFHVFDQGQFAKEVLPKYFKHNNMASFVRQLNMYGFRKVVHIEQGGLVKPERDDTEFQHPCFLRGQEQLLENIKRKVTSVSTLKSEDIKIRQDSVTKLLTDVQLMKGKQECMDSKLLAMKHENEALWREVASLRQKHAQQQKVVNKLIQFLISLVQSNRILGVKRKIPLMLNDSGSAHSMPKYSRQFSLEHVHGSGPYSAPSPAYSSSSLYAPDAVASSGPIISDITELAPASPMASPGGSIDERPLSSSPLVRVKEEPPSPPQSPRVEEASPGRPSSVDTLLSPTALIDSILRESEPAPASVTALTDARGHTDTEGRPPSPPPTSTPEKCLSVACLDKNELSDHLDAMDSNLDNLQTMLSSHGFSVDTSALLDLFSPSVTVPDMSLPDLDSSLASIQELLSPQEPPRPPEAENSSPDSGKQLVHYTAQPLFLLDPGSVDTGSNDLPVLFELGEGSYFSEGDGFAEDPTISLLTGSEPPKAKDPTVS

CTCGAC: the binding signal in assay [1] is 1.41 fold enrichment (6-mer frequency, TF over GST control); in [2], 1.47 fold enrichment (6-mer frequency, TF over GST control); in assay [3], 1.77 fold enrichment (6-mer frequency, TF over GST control); in assay [4], 1.58 fold enrichment (6-mer frequency, TF over GST control); in assay [5] it was 1.58 fold enrichment (6-mer frequency, TF over GST control); in assay [6], 1.49 fold enrichment (6-mer frequency, TF over GST control). The binding signal was 1.39 fold enrichment (6-mer frequency, TF over GST control) in assay [7]; 1.31 fold enrichment (6-mer frequency, TF over GST control) in assay [8]; 1.32 fold enrichment (6-mer frequency, TF over GST control) in assay [9]; 1.58 fold enrichment (6-mer frequency, TF over GST control) in assay [10]; 1.48 fold enrichment (6-mer frequency, TF over GST control) in assay [11]; 1.37 fold enrichment (6-mer frequency, TF over GST control) in assay [12]. For the same sequence, the binding signal in assay [13] was 1.45 fold enrichment (6-mer frequency, TF over GST control); in assay [14], 1.42 fold enrichment (6-mer frequency, TF over GST control); in assay [15], 1.37 fold enrichment (6-mer frequency, TF over GST control); in assay [16], 1.38 fold enrichment (6-mer frequency, TF over GST control); in [17] it was 1.45 fold enrichment (6-mer frequency, TF over GST control); in assay [18], 1.63 fold enrichment (6-mer frequency, TF over GST control).
